The structures appear in SMILES notation. About 83,000 compounds went through this panel and 20% of them were active in at least one assay; those are over-represented in the sample as a whole.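 Assay: single dose, 48 h. Readout: percent growth (0 = no net growth; negative = cell death). Active: <10.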 A number with no mark means an inactive call. Activity calls are given as the source filed them. Where a SMILES comes first, the peptide text is derived from it. Bridges are numbered along the chain shown (N, C = ends). [ ]: non-standard residue; d: D form. The star is where a group is joined. ξ: configuration not given here. ξNMePhe(4-NMe2) = CNC(Cc1ccc(N(C)C)cc1)C(=O)O; Picolinoyl(3-OH) = O=C(c1ncccc1O)*; ξPip(4-oxo) = O=C1CCNC(C(=O)O)C1; Phg = N[CH](C(=O)O)c1ccccc1; Abu = CC[CH](N)C(=O)O

What all share (assay): NCI-60 one-dose screen, 48 h (100 = growth as untreated, 0 = no growth, -100 = all killed)
In one assay the test system is T-47D breast. The settings on record: 10 µM.
For a further assay, the system named is BT-549 breast. Particulars: 10 µM.
A further assay has as its system MDA-MB-435 melanoma. Particulars: 10 µM.
The test system of a further assay is SW-620 colon. Particulars: 10 µM.
The next assay concerns MCF7 breast. Particulars: 10 µM unless noted.
For the next assay, the system named is HCT-116 colon. Particulars: 10 µM.
Another assay concerns KM12 colon. The settings on record: 10 µM.
The next assay relates to HCC-2998 colon. Particulars: 10 µM.

As for `CN(c1ccccc1)c1ncnc2c1ncn2C`, the growth with T-47D breast was 100%; in the assay with BT-549 breast it was 101%; in the assay on MDA-MB-435 melanoma, 106%; in the assay with SW-620 colon it was 97.9%; with MCF7 breast, 97.8%; in the assay with HCT-116 colon it was 104%. In the assay with KM12 colon, the growth was 108%.
On to `CCCC(=O)c1cc(C)ccc1OC`, for which the growth in the assay with T-47D breast is 105%; in the assay with BT-549 breast, 107%; in the assay on MDA-MB-435 melanoma, 116%; in the assay on SW-620 colon, 114%; in the assay with MCF7 breast, 103%; with HCT-116 colon, 107%. Moreover, the growth in the assay on KM12 colon was 110%.
`S=c1nn[nH]c2ccccc12`: the growth in the assay with T-47D breast is 109%; with BT-549 breast, 106%; in the assay on MDA-MB-435 melanoma, 120%; in the assay with SW-620 colon, 113%; in the assay with MCF7 breast, 99.2%; in the assay on HCT-116 colon it was 103%. Moreover, the growth with KM12 colon is 101%.
Take `C[C@@H](c1ccccc1)[C@@H](C(=O)O)c1ccccc1`: the growth in the assay on T-47D breast is 101%; in the assay with BT-549 breast, 97.6%; in the assay on MDA-MB-435 melanoma, 104%; in the assay on SW-620 colon, 103%; with MCF7 breast it was 93.4%; in the assay on HCT-116 colon it was 102%. For the same compound, the growth with KM12 colon is 109%.
As for `O=C1OC[C@H]2[C@H](c3ccc(O)c(O)c3)c3cc(O)c(O)cc3C[C@H]12`, the growth in the assay on T-47D breast was 131%; in the assay with BT-549 breast, 134%; with MDA-MB-435 melanoma, 121%; with SW-620 colon, 107%; in the assay with MCF7 breast it was 121%; with HCT-116 colon, 103%. In the assay on KM12 colon, the growth was 112%.
For the compound `COc1cc2c(cc1O)CC[C@@H]1C2CC[C@@]2(C)C1CC[C@@H]2O` (some centres undefined), the growth is 31.1% in the assay with T-47D breast; 23.4% in the assay on BT-549 breast; -46.9% (active) in the assay on MDA-MB-435 melanoma; 12.1% in the assay with SW-620 colon; 16.4% in the assay with MCF7 breast; 7.39% (active) in the assay with HCT-116 colon. Moreover, the growth in the assay on KM12 colon was 33.5%.
As for `CC(CC(=O)c1ccccc1)c1ccccc1` (centres undefined), the growth was 104% in the assay on T-47D breast; 107% in the assay on BT-549 breast; 99.8% with MDA-MB-435 melanoma; 102% with SW-620 colon; 105% in the assay on MCF7 breast; 106% in the assay on HCT-116 colon. Besides, in the assay with KM12 colon, the growth is 113%.
For `CC(O)COc1ccc(-c2ccccc2)cc1` (centres undefined), the growth with T-47D breast was 94%; in the assay with BT-549 breast, 104%; in the assay with MDA-MB-435 melanoma, 104%; in the assay on SW-620 colon, 103%; in the assay with MCF7 breast it was 100%; in the assay on HCT-116 colon, 97.7%. The growth with KM12 colon is 105%.
As for `FC(F)(F)c1ccc2c(c1)N(CCCN1CCN(C3CC3)CC1)c1ccccc1S2`, the growth is 87.8% with T-47D breast; 61% with BT-549 breast; 57.7% in the assay with MDA-MB-435 melanoma; 38.9% in the assay on SW-620 colon; 77.3% with MCF7 breast; 42.7% in the assay with HCT-116 colon. In addition, the growth in the assay with KM12 colon is 59.6%.
On to `CC1(C(=O)O)NC(C(=O)O)Cc2c1[nH]c1ccccc21` (centres undefined), for which the growth with T-47D breast is 95.7%; in the assay with BT-549 breast, 119%; with MDA-MB-435 melanoma it was 94.6%; in the assay with SW-620 colon, 97.8%; with MCF7 breast, 98%; in the assay on HCT-116 colon it was 92.6%. For the same compound, the growth in the assay with KM12 colon is 103%.
As for `NC(CSC(c1ccccc1)(c1ccccc1)c1ccccc1)C(=O)O` (centres undefined), the growth in the assay on T-47D breast is 15.5%; with BT-549 breast it was 47.4%; in the assay on MDA-MB-435 melanoma it was -66.6% (active); with SW-620 colon, 24.8%; with MCF7 breast, 2.58% (active); with HCT-116 colon it was 19.9%. Also, the growth in the assay with KM12 colon was 22.5%.
Consider `Cc1ccc(O)c(C(=O)c2ccccc2)c1`, for which the growth was 109% with T-47D breast; 99.1% with BT-549 breast; 110% in the assay on MDA-MB-435 melanoma; 100% in the assay with SW-620 colon; 105% in the assay with MCF7 breast; 102% with HCT-116 colon. Further, in the assay with KM12 colon, the growth was 106%.
Regarding `Cc1ccc(C(=O)NC2c3ccccc3Oc3ccccc32)cc1`, the growth in the assay with T-47D breast is 60.5%; with BT-549 breast, 62.6%; in the assay with MDA-MB-435 melanoma, 6.21% (active); with SW-620 colon it was 38.9%; with MCF7 breast, 21.7%; in the assay on HCT-116 colon, 30.3%. For the same compound, the growth in the assay on KM12 colon was 51.3%.
`Cc1ccc(N)cc1[N+](=O)[O-]`: the growth with T-47D breast is 107%; in the assay with BT-549 breast, 97.9%; in the assay with MDA-MB-435 melanoma, 119%; in the assay with MCF7 breast it was 76.4%; in the assay with HCT-116 colon, 101%; in the assay on HCC-2998 colon it was 92.5%. The growth with KM12 colon is 105%.
In the case of `O=[N+]([O-])c1ccc(Sc2ccncn2)c([N+](=O)[O-])c1`, the growth in the assay with T-47D breast is 48.3%; with BT-549 breast, 74.9%; with MDA-MB-435 melanoma it was 8.62% (active); in the assay on HCT-116 colon, 20.1%; with HCC-2998 colon, 90.5%; with KM12 colon, 76.2%.
As for `CCCCC/C=N/Nc1nc(C)cc(=O)[nH]1`, the growth is 103% in the assay with T-47D breast; 109% with BT-549 breast; 95.7% in the assay with MDA-MB-435 melanoma; 92.9% in the assay on MCF7 breast; 101% in the assay with HCT-116 colon; 98.8% in the assay with HCC-2998 colon. In addition, the growth in the assay on KM12 colon is 106%.
`CCC1NC(=O)C(NC(=O)c2ncccc2O)C(C)OC(=O)C(c2ccccc2)NC(=O)C2CC(=O)CCN2C(=O)C(Cc2ccc(N(C)C)cc2)N(C)C(=O)C2CCCN2C1=O` (centres undefined) (tested in a mixture with another compound) ({Picolinoyl(3-OH)}-T[Abu]P[ξNMePhe(4-NMe2)][ξPip(4-oxo)][Phg]; ester 1-C; configuration not given here): the growth is 64.8% in the assay on T-47D breast; 54.6% in the assay with BT-549 breast; 57.1% in the assay with MDA-MB-435 melanoma; 46.5% in the assay with MCF7 breast; 34.2% in the assay on HCT-116 colon; 74.9% with KM12 colon.
Turning to `C#CC(C)(O)c1ccc(Cl)cc1` (centres undefined), the growth with T-47D breast is 86.1%; with BT-549 breast, 105%; in the assay on MDA-MB-435 melanoma it was 110%; in the assay with MCF7 breast, 97%; with HCT-116 colon, 96.8%; in the assay with HCC-2998 colon, 97.8%. The growth in the assay on KM12 colon was 105%.

For the origin of these results see PubChem BioAssay (NCI).
